Screening results: PubChem BioAssay, National Center for Advancing Translational Sciences (NCATS)
SMN2 splice enh: increases expression of the SMN2 splice variant; HEK293 SMN2-luciferase splicing reporter, luminescence, 30-36 h; Potency, µM (top dose mostly 46.1 µM), for the others: top-dose activity change, positive = activation, actives largely listed as activators; 210,000 compounds, 2.8% hits; further: % of control where 0% means no effect; nearly all actives have a fitted effect of over 55% in size
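qHTS luciferase splicing reporter: luminescence rises when SMN2 exon 7 is included in transfected HEK293 cells. Compound exposure lasted 30-36 h at 37C, with 4.5 mM final sodium butyrate as control, followed by a ONE-Glo read.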
Luc counter: counter-screen: inhibitors of Kinase-Glo firefly luciferase; AID 1379; Kinase-Glo luciferase, ATP luminescence, 8 min; Q27757; 200,000 compounds, 0.28% hits; Potency, µM (doses to about 38.3 µM), inactives show top-dose activity change, negative = inhibition, hits mostly inhibitors; further: on the % scale 0 is the no-effect control and ±100 the full control effect; nearly all actives have a fitted effect of over 60% in size
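Compound is pinned into ATP-containing buffer (10 uM ATP, imidazole pH 7.2, 7 mM MgCl2). Kinase-Glo luciferase reagent is then added. Light output is recorded following an 8-min room-temperature incubation.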
NPC1 prom act: activates the NPC1 promoter; Huh7 NPC1 promoter luciferase reporter, 24 h; Potency, µM (series often up to 9.22 µM), for the others: top-dose activation, usual class: activators; 320,000 compounds, 2.4% hits; AID 485313; further: % of control where 0% means no effect; nearly all actives have a fitted effect of over 60% in size
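Huh7 reporter cells (NPC1 promoter driving luciferase) are dosed with compound for 24 h at 37 °C, 5% CO2; luciferase detection reagent is then added and luminescence measured after 10 min at ambient temperature.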
FLuc modulator: counter-screen for miR-21 project: firefly luciferase inhibitors or activators. Potency, µM (series often up to 57.5 µM), inactives show at the highest dose activity change, negative = inhibition, usual class: inhibitors. 360,000 compounds, 6.9% hits. purified FLuc, Km substrates, luminescence inhibition. P08659. AID 588342;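 further: plate controls were vehicle for no effect and reference inhibitor for full effect; nearly all actives have a fitted effect of over 55% in size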
Target sequence (P08659 whole entry, looked up): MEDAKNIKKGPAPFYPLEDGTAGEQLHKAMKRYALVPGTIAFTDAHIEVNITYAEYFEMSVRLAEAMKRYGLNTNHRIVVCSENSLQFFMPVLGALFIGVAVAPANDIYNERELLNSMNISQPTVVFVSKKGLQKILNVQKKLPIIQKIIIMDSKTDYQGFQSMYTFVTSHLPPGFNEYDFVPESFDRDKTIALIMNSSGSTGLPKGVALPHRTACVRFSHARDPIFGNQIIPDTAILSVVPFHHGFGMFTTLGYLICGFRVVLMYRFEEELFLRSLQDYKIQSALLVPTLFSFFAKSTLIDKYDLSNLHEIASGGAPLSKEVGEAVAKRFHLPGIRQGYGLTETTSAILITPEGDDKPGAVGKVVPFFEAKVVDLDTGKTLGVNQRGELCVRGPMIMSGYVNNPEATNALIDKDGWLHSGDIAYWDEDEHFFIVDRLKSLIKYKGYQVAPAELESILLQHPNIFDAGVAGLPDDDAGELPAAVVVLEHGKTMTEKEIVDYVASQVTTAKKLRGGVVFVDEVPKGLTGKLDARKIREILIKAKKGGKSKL
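Biochemical qHTS of compounds, final roughly 60 µM downward over six points, against 10 nM purified firefly luciferase using Km concentrations of substrates (10 uM D-luciferin, 10 uM ATP) in Tris acetate pH 7.5 buffer; luminescence output.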
Rab9 promoter act: activates the Rab9 promoter; Huh7 Rab9 promoter-luciferase reporter, luminescence, 24 h; Potency, µM (top dose mostly 9.22 µM), for the others: at the highest dose activation, negative = inhibition, actives largely listed as activators; 320,000 compounds, 2.8% hits; further: % of control where 0% means no effect; nearly all actives have a fitted effect of over 60% in size
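Cells were plated at 1500 per well in reduced-serum medium with 10% FBS and left 2 h. Compound in DMSO was then added for 24 h at 37 °C. Reporter signal was read by luminescence after 10 min with luciferase detection reagent.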
ELG1 genotox: inducers of genotoxicity in HEK293T ELG1-luciferase cells. HEK293T ELG1-luciferase reporter, luminescence, 16 h. Potency, µM (titrated, usually from 46 µM), inactives show at the top dose activity change, positive = activation, most hits filed as activators. 330,000 compounds, 1.3% hits. AID 504466; further: % of control where 0% means no effect; nearly all actives have a fitted effect of over 60% in size
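HEK293T cells expressing luciferase-tagged ELG1 were treated with compound or DMSO for 16 hr at 37°C. Luciferase activity was then read after 30 min with ONE-Glo at room temperature; rising signal flags genetic stress.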
* hit, by the source's call; ? = inconclusive; . = no result shown; [ ] = dose if it differs, or a comment. An excerpt weighted towards active compounds, which were near 7.3% of everything screened. The call rests on the fitted dose curve; in most records, active means well fitted curve in the direction sought with a large enough effect; inconclusive means small, poorly fitted or top-dose-only effect, or another doubt; inactive means no such curve, though single readings can be large; an effect the other way counts as inactive or inconclusive. Potency means the concentration at half of the fitted maximal effect.

SMILES | SMN2 splice enh | Luc counter | NPC1 prom act | FLuc modulator | Rab9 promoter act | ELG1 genotox
CCC(Nc1ccc(OC)cc1)C(=O)N/N=C/c1ccc([N+](=O)[O-])cc1 (stereo not drawn) | -8% | 2% | -1% | -4% | -6% | -2%
Cc1cc(NC(=O)c2oc3ccccc3c2C)ccc1-n1cnnn1 | -10% | -1% | 19% | 4.8µM* | 4% | -2%
O=C(OCc1nnc(-c2ccccc2)o1)c1ccccc1 | 9% | -6% | 1% | 15µM* | 15% | 1%
CCC(C)C(NC(=O)C1CCC(C)CC1)C(=O)Nc1cc(OC)ccc1OC (stereo not drawn) | -5% | -3% | -1% | 2% | -8% | -3%
COc1ccccc1C(=O)NNC(=O)c1ccc(Cl)cc1 | . | -4% | 16% | 15µM* | 26% | 12%
O=C(Nc1cnc2ccccc2c1)c1cccnc1 | 13µM* | 16% | 3.2µM* | 11µM* | 2.2µM* | 4.6µM*
CCOc1cc(/C=N/NC(=O)CSc2cccc3cccnc23)ccc1O | 18% | 1% | -2% | -12% | -4% | -6%
COc1ccc(C(=O)CSc2nc(N)nc(SC)c2C#N)cc1 | -8% | 1% | -2% | 4% | 0% | 1%
Cc1ccc(NC(=O)c2snc3c(=O)[nH]cnc23)cc1C | -10% | 4% | 0% | -18% | -5% | 5%
CSc1ccc(/C=C/C(=O)N2CCN(c3ccccn3)CC2)cc1 | . | . | 4% | 13µM* | 0% | 3%
Fc1ccc2nc(C3CCN(Cc4nc(CC5CC5)no4)CC3)[nH]c2c1 | . | 0% | -1% | -3% | -2% | -5%
Cc1ccccc1Cn1nc(C)c(NC(=O)c2noc3c2CC(C(C)(C)C)CC3)c1C (stereo not drawn) | -24% | -2% | -9% | -2% | -8% | -2%
CCc1nnc(NC(=O)CSc2nnc(-c3cccnc3)n2CCc2ccccc2)s1 | ? | -6% | -2% | -1% | -2% | 9%
CN(Cc1cccc(Cl)c1)C(=O)C1CCC(=O)N(C2CC2)C1 (stereo not drawn) | . | . | -44% | 2% | 6% | 0%[9.26 µM]
O=C(c1ccc(Br)cc1)N1CCC(C(=O)N2CCN(c3ccccc3)CC2)CC1 | . | . | -5% | -4% | 1% | -11%
CCN1C(=O)c2cccc3c(S(=O)(=O)NCC4CCCO4)ccc1c23 (stereo not drawn) | . | . | 0% | -1% | -2% | 15µM*
O=C(Nc1ccc(N2CCOCC2)c(Cl)c1)c1cccc(F)c1 | 10µM* | -4% | 1.1µM* | 4.3µM* | 1.6µM* | 2.3µM*
CCN(CC)c1ccc(-c2nn3c(-c4cccnc4)nnc3s2)cc1 | 2% | -1% | -23% | 21µM* | -20% | -7%
CCCCSc1nsc(NC(C)=O)n1 | 18µM* | 4% | 2.2µM* | 11µM* | 1.4µM* | ?
Cc1ccc(OCC(=O)Nc2ccc(-c3nc4ccccc4o3)cc2)c(C)c1 | ? | . | . | -1% | . | .
Cn1c(=NC(=O)COc2ccccc2)sc2cc(F)cc(F)c21 | . | . | 12% | 3% | 30% | 0%
O=C(Nc1ccc(N2CCOCC2)cc1)c1cccnc1 | ? | -11% | 22% | ? | 16% | 14%
C/C=C\C(=O)Nc1cccc(C2=NOC3(C2)C[C@@H](C(N)=O)N(C(=O)c2ccccc2)C3)c1 (stereo partly drawn) | . | . | -2% | 4% | -11% | 0%
COc1ccc(/C(N)=N/OC(=O)CCc2ccccc2)cc1OC | 3% | 0% | 1% | -14% | -1% | 5%
NC(=O)c1ccccc1NC(=O)c1ccc2ccccc2c1 | . | . | 0.89µM* | 0.54µM* | 0.56µM* | 2.3µM*
SMILES | SMN2 splice enh | Luc counter | NPC1 prom act | FLuc modulator | Rab9 promoter act | ELG1 genotox
CCCCNCCOCCSc1ccc(Cl)cc1 | -12% | -1% | -2% | 1% | 0% | -3%
O=C(Cc1ccc(Br)cc1)c1ccc(O)cc1O | . | . | 3.2µM* | 15µM* | ? | ?
CCN(c1cccc(C)c1)S(=O)(=O)c1ccc2[nH]c(=O)c(=O)[nH]c2c1 | -3% | -1% | 1% | 1% | -6% | -1%
COc1cccc(C(=O)Nc2nc(-c3ccc(Br)cc3)ns2)c1 | . | . | . | -13% | . | .
Nc1ccc2c(c1)C/C(=C/c1ccco1)C2=O | ? | -15% | 2.8µM* | 0.6µM* | 2µM* | 21µM*
Cc1ccc(C)c(C(=O)O/N=C(\N)c2ccc(Br)cc2)c1 | ? | -4% | ? | 15µM* | 27% | ?
O=C(Nc1ccccc1C(=O)Nc1ccncc1)c1cccc([N+](=O)[O-])c1 | . | . | 2.8µM* | 0.095µM* | 2.2µM* | ?
Oc1[nH]c(=S)sc1C=C1N=c2ccccc2=N1 | . | . | ? | 6µM* | 27% | ?
Cc1cc(C)c(O)c(-c2cc(C(=O)Nc3cccnc3)[nH]n2)c1 | . | . | 19% | 19µM* | 25% | -9%
Cc1ccc2nc(NC(=O)c3ccc(NS(=O)(=O)c4cccs4)cc3)sc2c1 | -8% | 2% | 15% | 12µM* | 16% | 9%
CC(=O)c1ccc(NC(=O)c2cccs2)cc1 | 10µM* | ? | 2.8µM* | 15µM* | 2.2µM* | 16µM*
COc1cccc(C(=O)Nc2ccc(NC(=O)C3CC3)nc2)c1 | . | . | -2% | -2% | 3% | 3%
COc1ccc2c(=O)c(Oc3ccc(C(=O)O)cc3)c(C(F)(F)F)oc2c1 | 2.5µM* | -1% | ? | ? | ? | ?
Cc1ccc(-c2nc3nc(C)cc(N4CCN(c5cccc(C)c5)C(C)C4)n3n2)cc1 (stereo not drawn) | 2% | . | . | 8.5µM* | . | .
CCOC(=O)c1ccc(NC(=O)c2nsc3ccccc23)cc1 | 5.6µM* | . | . | 2.4µM* | . | .
COc1ccc(C(=O)NC23CC4CC(CC(C4)C2)C3)cc1 | . | . | 2% | 7.6µM* | 18% | 4%
CCCc1nn(C)c(C(=O)Nc2ccccc2)c1Cl | -29% | -5% | 3.5µM* | 7.6µM* | 1.1µM* | ?
CCc1cccc(NCc2ccccc2-c2nnc(-c3ccccc3Cl)o2)c1 | -3% | . | . | 3.4µM* | . | .
S=C1CCC(c2ccc(Cl)cc2)=NN1c1ccccc1 | . | . | 2% | -1% | -1% | -3%
CCCCNC(=O)CN1C(=O)C(CC)Oc2ccc(Cl)cc21 (stereo not drawn) | . | . | -6% | 6% | 6% | 0%
Cc1ccc(OCc2ccc(-c3nc(C#N)c(NCc4cccnc4)o3)o2)cc1 | . | . | . | -16% | . | .
COc1ccc(-c2oc(=O)c3cc(OC)c(OC)cc3c2/C=C/c2ccc(OC(C)=O)cc2)cc1 | . | . | . | . | . | 2%
COc1ccc(OC)c(S(=O)(=O)Nc2cccc(F)c2)c1 | ? | -4% | -1% | -1% | -1% | -3%
CN(C(=O)c1ccc2c(c1)OCO2)C1(C(=O)NC2CCCC2)CCCCC1 | 2% | 6% | 2% | 1%[2.3 µM] | -3% | -4%
O=C(N/N=C/c1c[nH]c2ccccc12)c1cc(-c2ccc(-c3ccccc3)cc2)n[nH]1 | 24% | 0% | 30% | 1.3µM* | ? | 13%
